Results taken from PMC4336329 (PLoS ONE, 2015).
In all, about 310,000 compounds went through this assay and about 14,000 (4.5%) showed an effect of 50% or more. The effect is printed as a negative number. Many of the other results were omitted from the sample, so strong results are more common in it than they were.

Target: human ether-à-go-go-related gene (hERG) potassium channel (human, UniProt Q12809)
Assay: primary screen, population patch clamp on CHO cells stably expressing hERG; higher = less effect of the substance
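Also: peak tail current of the secondary pulse compared with the same well before compound.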

Chain of human ether-à-go-go-related gene (hERG) potassium channel (Q12809 whole entry, looked up): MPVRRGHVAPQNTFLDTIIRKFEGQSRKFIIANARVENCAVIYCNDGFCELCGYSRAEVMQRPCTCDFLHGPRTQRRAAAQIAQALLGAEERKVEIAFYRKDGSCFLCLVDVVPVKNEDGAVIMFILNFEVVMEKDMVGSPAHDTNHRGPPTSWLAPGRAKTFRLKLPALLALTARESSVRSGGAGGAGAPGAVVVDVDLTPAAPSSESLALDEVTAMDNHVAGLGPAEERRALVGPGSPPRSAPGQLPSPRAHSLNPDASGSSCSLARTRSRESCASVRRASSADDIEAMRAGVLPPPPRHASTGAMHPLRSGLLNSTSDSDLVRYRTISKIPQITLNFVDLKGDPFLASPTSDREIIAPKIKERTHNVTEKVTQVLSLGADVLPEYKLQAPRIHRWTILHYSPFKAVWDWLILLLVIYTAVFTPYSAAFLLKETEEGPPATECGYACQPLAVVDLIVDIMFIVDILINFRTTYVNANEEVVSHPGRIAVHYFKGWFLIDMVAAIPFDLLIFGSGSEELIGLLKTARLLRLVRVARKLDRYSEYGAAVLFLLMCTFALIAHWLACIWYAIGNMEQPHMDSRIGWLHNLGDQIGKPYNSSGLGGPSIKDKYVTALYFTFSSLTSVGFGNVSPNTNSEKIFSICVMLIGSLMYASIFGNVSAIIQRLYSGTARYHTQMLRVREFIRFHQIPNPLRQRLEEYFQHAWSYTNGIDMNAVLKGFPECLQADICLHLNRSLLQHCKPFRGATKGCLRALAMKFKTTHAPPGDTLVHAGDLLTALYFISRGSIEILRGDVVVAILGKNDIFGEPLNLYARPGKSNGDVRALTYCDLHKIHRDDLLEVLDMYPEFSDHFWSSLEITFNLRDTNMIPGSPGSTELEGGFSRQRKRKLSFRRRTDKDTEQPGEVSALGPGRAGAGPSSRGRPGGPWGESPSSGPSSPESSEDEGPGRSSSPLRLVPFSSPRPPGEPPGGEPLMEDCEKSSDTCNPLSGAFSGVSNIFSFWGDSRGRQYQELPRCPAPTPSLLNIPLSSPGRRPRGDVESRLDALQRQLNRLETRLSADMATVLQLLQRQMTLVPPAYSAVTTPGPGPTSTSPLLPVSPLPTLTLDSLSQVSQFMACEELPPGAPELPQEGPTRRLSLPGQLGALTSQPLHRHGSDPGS

SMILES	hERG current change (%, negative = inhibition) at 10uM
CC1CCCCN1C(=O)c1c([N+](=O)[O-])cnn1C (stereo not drawn)	18.7%
O=C(Cc1c[nH]c2ccccc12)NCc1ccc2c(c1)OCO2	19.4%
CC(=O)c1ccc(NC(=O)/C(=C\c2cccs2)NC(=O)c2ccco2)cc1	17.9%
CC(=O)Nc1ccc(C(=O)N2CCN(S(=O)(=O)c3ccc4c(c3)OCCCO4)CC2)cc1	5.45%
COc1ccc(C2/C=C\CN(C(=O)OCc3ccccc3)CC(=O)N2Cc2ccc(F)cc2)cc1 (stereo not drawn)	-26%
Cc1ccc(-c2nnc(N3CCN(CCO)CC3)c3ccccc23)cc1	-58.4%
Cc1cc(OCCN2CCCCCC2)ccc1[N+](=O)[O-].O=C(O)C(=O)O	-46.2%
CC1CCN(CCCCOc2cccc(C(C)C)c2)CC1.O=C(O)C(=O)O	-71.7%
CCCCn1c(=O)n(C)c(=O)c2c3c(sc21)COC(C)(C)C3	-11.1%
COCCN(C(=S)Nc1cccc(Cl)c1C)C(C)c1ccco1 (stereo not drawn)	-15.4%
O/N=C/c1cc2ccccc2n1Cc1ccccc1F	13.6%
O=C(N/N=C/c1cccc(Br)c1)c1ccc(N2CCCC2=O)cc1	-57.6%
COc1cc(C=O)ccc1OCCOCCOc1ccc(Cl)cc1	-37.6%
COc1ccc(OC)c(/C=C/C(=O)N(C)CC(=O)Nc2ccc(N3CCOCC3)cc2)c1	-8.78%
CCN(CC)CCNC(=O)c1ccc(NC(=O)c2ccc(Cl)c(S(=O)(=O)N3CCCCCC3)c2)cc1.Cl	-24%
O=C(c1ccc(F)c(F)c1)N1CCCc2ccccc21	0.0993%
O=C(Nc1ccc(S(=O)(=O)NCc2ccco2)cc1)c1ccc2ccccc2n1	-0.235%
CC(C)(C)c1ccc(C(=O)NCc2cccnc2)cc1	-2.42%
Cc1cc(C)c(NC(=O)CSc2nnc(-c3ccncc3)n2Cc2ccco2)c(Cl)c1	-52.7%
COc1ccc(N2CCN(C(=O)C(=O)c3cn(CC(=O)N4CCOCC4)c4ccccc34)CC2)cc1	2.05%
CC1(C)CC(NCCC(c2ccccc2)c2ccco2)CCO1 (stereo not drawn)	-52.5%
CCOc1ccc(N(CC(=O)Nc2nccs2)S(=O)(=O)c2c(C)noc2C)cc1	-5.98%
Cc1cc2c(cc3c(=O)n(CC(=O)NCCCN4CC(C)CC(C)C4)ncn32)s1 (stereo not drawn)	-53.4%

SMILES	hERG current change (%, negative = inhibition) at 10uM
Cc1onc(-c2ccccc2)c1C(=O)N1CCN(S(=O)(=O)c2ccccc2C(F)(F)F)CC1	22.6%
c1ccc2[nH]c(CSc3nccs3)nc2c1	-6.76%
O=C(CN1CCN(c2ncccn2)CC1)NCc1ccc2c(c1)OCO2	20.4%
CC(=O)Nc1ccc2c(c1)OCCOCCOc1cc(NC(C)=O)ccc1OCCO2	-4.52%
COc1ccc(/C=C/C(=O)N(c2ccccn2)C2CCCCC2)cc1OC	-6.44%
O=C(Nc1ccc(C(=O)N2CCOCC2)cc1)c1cccc(Br)c1	3.11%
CC(C)(CNc1ccc([N+](=O)[O-])cc1Cl)CNS(C)(=O)=O	-1.02%
CC1(CCC#N)N=C(SCCC#N)N(c2ccccc2)C1=O (stereo not drawn)	2.7%
CCCOc1ccc(C2C(=O)N(C3CCCCCC3)CC(=O)N2Cc2ccco2)cc1OC (stereo not drawn)	-36.7%
CN(C)CCNC(=O)c1sc2nc(-c3ccccc3)cc(C(F)(F)F)c2c1N	-57.8%
Cc1ccc(C(O)CN2C3=NCCN3c3ccccc32)cc1.Cl (stereo not drawn)	-61.1%
CCn1c(NC(=O)c2ccc(F)cc2)c2ccccc2nc1=O	-11.7%
Cc1cccc(/C=C2\CS/C(=C\c3cccc(C)c3)C2=O)c1	0.505%
O=C(CN1CCc2ccccc2C1)Nc1ccc(Br)cc1	-34.2%
Cc1ccccc1C(=NCCCN(C)C)c1ccccc1C.Cl	-21.7%
CC(C)C(=O)Nc1nc2ccc(S(C)(=O)=O)cc2s1	5.14%
COc1ccc(Cl)cc1NC(=O)CN1CCN(Cc2ccccc2)CC1	-68.9%
Cc1cc(C(=O)NCc2cccc(Cl)c2)c2ccccc2n1	15.8%
O=C(Nc1cccc(-c2cccc(F)c2)c1)C1CCN(Cc2ccco2)CC1	-67.5%
COc1ccc(CNC(=O)CN(Cc2ccccc2)C(=O)c2csnn2)cc1	-32.3%
COc1ccc(CCC(=O)NCCS(=O)(=O)N2CCN(c3ccc(OC)cc3)CC2)cc1	7.57%
O=C(CSc1nnc(-c2ccccc2)n1-c1ccccc1)c1ccc[nH]1	16.4%
O=C(CSc1ccccn1)Nc1cccc(NC(=O)CSc2ccccn2)n1	-11.9%

SMILES	hERG current change (%, negative = inhibition) at 10uM
O=C(CCCc1nc2ccccc2s1)N1CCN(S(=O)(=O)c2cccs2)CC1	-11.9%
CS(=O)(=O)N(CC(=O)N1CCN(Cc2ccc3c(c2)OCO3)CC1)c1ccc2c(c1)OCO2	-58.9%
COc1cc(C(=O)NCCN2CCCC2)cc(OC)c1OC.Cl	9.26%
COc1ccc2nc(SC)cc(C)c2c1	16.5%
COc1cccc(NC(=S)N(CCCN2CCCC(C)C2)Cc2cccs2)c1 (stereo not drawn)	-67.4%
Cc1noc(C)c1C(=O)OC(C)C(=O)N1CCc2ccccc21 (stereo not drawn)	4.27%
Cc1ccc(C)n1-c1ccc(C(=O)NC2CCN(Cc3ccccc3)CC2)cc1	-65.5%
CC(C)CCN(C(=O)CNC(=O)c1cccs1)C(C(=O)NC1CCCCC1)c1cccnc1 (stereo not drawn)	-36.4%
CCOC(=O)CC(=O)Nc1ccsc1C(N)=O	15.9%
Cc1ccc(-c2c[n+](Cc3ccc(Cl)c(Cl)c3)c3n2CCC3)cc1.[Cl-]	-68.9%
C/C=C/C1=CC(=O)C[C@H](c2ccc(F)cc2)C1	-34.3%
CC(OC(=O)C1CC(=O)N(Cc2ccco2)C1)C(=O)Nc1ccccc1[N+](=O)[O-] (stereo not drawn)	-19.1%
O=C(c1ccco1)N1CCN(c2cc(N3CCOCC3)c(F)cc2[N+](=O)[O-])CC1	-49.6%
COCCn1c(=S)[nH]c2cc(C(=O)NCCCN3CCOCC3)ccc2c1=O	8.93%
CCn1c(SCC(=O)N/N=C/C=C/c2ccccc2[N+](=O)[O-])nnc1-c1ccc(Cl)cc1	-15.6%
Cc1ccc(C(C)C)c(OCCN2CCc3ccccc3C2)c1.Cl	14.5%
CCN1CC(CN(C)Cc2nc(-c3ccc(C(F)(F)F)cc3)oc2C)CC1=O (stereo not drawn)	-51.5%
CCCCn1c(=NC(=O)c2ccco2)c(C(=O)OCC)cc2c(=O)n3ccccc3nc21	-71.7%
CC(C)(C)c1ccc(N2C(=N)SCC2=O)cc1	-0.538%
COC(=O)c1cccc(Oc2cccc(Cl)n2)c1	14.7%
CC(C)CCn1c(CN(C)Cc2ccccc2)nc2c1c(=O)n(C)c(=O)n2C	-43.9%
CCC1CCCCN1CCCNC(=O)c1cn(C)c2ccc(S(=O)(=O)N3CCOCC3)cc2c1=O (stereo not drawn)	21.3%
COc1ccc(/C=C/C2=NN(C)C(=O)CC2)cc1	13.4%

SMILES	hERG current change (%, negative = inhibition) at 10uM
CCC(=O)c1ccc(OCC(O)CNC(C)c2ccccc2)cc1 (stereo not drawn)	-14.7%
Cc1cccc(CCNCc2cc3cc(C)cc(C)c3[nH]c2=O)c1	-30.8%
Cc1sc2ncnc(OCC(=O)NCc3cccs3)c2c1C	6.03%
O=C(Nc1ccc2nn(-c3ccccc3)nc2c1)c1ccco1	7.51%
CCCc1cc(=O)oc2cc(C)cc(OCc3nn[nH]n3)c12	13%
Cc1ccc(-c2csc3nc[nH]c(=S)c23)cc1C	27.5%
Cc1ccccc1-c1noc(-c2ccccc2C(=O)NCC2CCCO2)n1 (stereo not drawn)	-3.02%
O=C(Nc1cccc(F)c1)N1CCC(n2c(=O)[nH]c3ccccc32)CC1	-19%
CSc1ccc(N2CCN(CCCNC(=O)Nc3ccccc3F)CC2)cc1	-49.1%
O=C1CC(NS(=O)(=O)c2ccc3ccccc3c2)CN1c1ccccc1 (stereo not drawn)	-0.798%
O=C(Nc1ccccc1N1CCCC1)c1ccc([N+](=O)[O-])cc1Cl	-21.5%
CN1C[C@H](CO)C[C@@H]2c3cccc4[nH]cc(c34)C[C@H]21	-7.36%
O=C(/C=C/c1cccc(Cl)c1)Nc1ccncc1	-17.1%
CCCCCC1CC(CC(=O)Nc2ccc([N+](=O)[O-])cc2)OC1=O (stereo not drawn)	-53.1%
BrC(=C\c1ccccc1)/C=N/N1CCN(Cc2ccccc2)CC1	4.34%
COc1ccc(-c2cccc(C(=O)Nc3ccc(C)cc3)c2)cc1	16.9%
CN(CCNC(=O)C1CCC(=O)N(Cc2ccc(Cl)cc2)C1)CCc1ccccc1 (stereo not drawn)	-72.6%
COC(=O)c1cc(S(=O)(=O)NCC2CCN(Cc3ccc(Cl)cc3)CC2)cn1C	-17%
CN(C(=O)CC1C(=O)NCCN1Cc1ccc(F)cc1Cl)C1CCCCC1 (stereo not drawn)	-2.68%
COc1ccc2c(c1)c1c(n2C(C)=O)C(OC(C)=O)=NCC1	-8.94%
Cc1nc2cc(C(F)(F)F)ccc2n1C1CCN(Cc2nnnn2Cc2cccs2)CC1	-36.6%
